Only some compounds are listed: those with a hit (about 17% of all), similar ones and a draw of the others.
TGFb inhibitor: TGF-b pathway inhibition; AID 588855; Potency, µM (titrated, usually from 46.1 µM), without a hit: top-dose activity, negative = inhibition, usual class: inhibitors; HepG2 CAGA-GFP TGF-b/SMAD3 reporter, GFP fluorescence, 18 h; TGF-beta stimulated, 500 pg/mL final; hit rate 1.2% among 410,000; also: % is scaled to controls: 0 for no effect and ±100 for the full control effect; nearly all actives have a fitted effect of over 65% in size
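Smad-responsive CAGA-GFP expression was quantified in HEPG2 cells exposed to compounds and 500 pg/mL final TGF-beta for 18 h at 37 degrees C; unstimulated wells defined full inhibition.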
HT1080-NT tox: kills 2HG-producing HT-1080-NT fibrosarcoma cells; HT-1080-NT fibrosarcoma viability, CellTiter-Glo ATP luminescence, 48 h; Potency, µM (doses to about 46.1 µM), inactives show top-dose activity, negative = less viability, usual class: cytotoxic; hit rate 1.6% among 360,000;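 also: NT is the 2HG producing partner of a matched IDH1 knockdown line; 0% = DMSO-treated cells and -100% = media-only wells without cells; nearly all actives have a fitted effect of over 55% in size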
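Viability by CellTiter-Glo luminescence after 48 h compound exposure at 37C of HT-1080-NT cells (750/well, RPMI, 5% FBS). % activity scaled between DMSO wells and medium-only wells, then curve-fitted and categorized by curve class.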
HT1080 IDH1KD tx: HT-1080 IDH1 knockdown cell toxicity (counter line); Potency, µM (titrated, usually from 46.1 µM), for the others: at the top dose activity, negative = toxicity, hits mostly cytotoxic; HT-1080 IDH1 knockdown viability, ATP luminescence, 48 h; hit rate 2% among 360,000;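 also: 0% = DMSO wells and -100% = cell-free medium wells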
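After a 2 h attachment period, IDH1KD HT-1080 cells took pin-transferred compound for 48 h at 37 °C; ATP-based luminescence after 10 min room-temperature reagent incubation reported viability.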
TDP1 cell CPT: growth inhibition of DT40 Tdp1-/-;hTDP1 cells with camptothecin (screen for TDP1 inhibitors) | Potency, µM (series often up to 46.2 µM), inactives show top-dose activity change, negative = growth inhibition, usual class: inhibitors | chicken DT40 Tdp1-/-;hTDP1 cells + 20 nM CPT, ATP luminescence, 48 h | hit rate 12% among 420,000 | AID 686979; also: % is scaled to controls: 0 for no effect and ±100 for the full control effect; nearly all actives have a fitted effect of over 55% in size
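Chicken DT40 Tdp1-/- cells stably complemented with human TDP1 were seeded at 400 cells/well in medium containing 20 nM camptothecin, exposed to pin-transferred compounds, and grown at 37 °C for at least 48 hr. Viability was read as ATP luminescence.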
DT40 TDP1 no CPT: qHTS for Inhibitors of human tyrosyl-DNA phosphodiesterase 1 (TDP1): qHTS in cells in absence of CPT; hit rate 15% among 420,000; AID 686978, 2013; DT40 Tdp1-/- hTDP1 cells, no CPT, ATP luminescence, 48 h; Potency, µM (highest dose often 46.2 µM), for the others: at the highest dose activity change, negative = growth inhibition, most hits filed as inhibitors; also: % is scaled to controls: 0 for no effect and ±100 for the full control effect; nearly all actives have a fitted effect of over 55% in size
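Camptothecin absent (DMSO only). Human TDP1-complemented DT40 knockout cells, 400 cells/well, 37 °C for minimum 48 hr; ATP measured via CellTiter-Glo, 30 min dark incubation, luminescence.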
HepG2 viability: HepG2 cytotoxicity, counter-screen for TGF-b inhibitors. HepG2 CAGA-GFP viability, ATP luminescence, 18 h. Potency, µM (series often up to 46.1 µM), for the others: at the highest dose activity change, negative = cytotoxicity, actives largely listed as cytotoxic. hit rate 0.76% among 410,000. AID 588856
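HepG2 CAGA-GFP cells (1000/well, DMEM with 1% FBS) received compound, then TGF-beta at 500 pg/mL final, and were incubated 18 hours at 37 degrees C. Viability was read by CellTiter-Glo luminescence. Media-only wells were set as complete cell-killing and DMSO as no toxicity.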
The depositor's hits bear a star; u = inconclusive; x = not tested or not shown. Calls follow the shape of the dose curve; as a rule, active = well fitted curve in the direction sought with a large enough effect; inconclusive = small, poorly fitted or top-dose-only effect, or another doubt; inactive = no such curve, though single readings can be large; an effect the other way counts as inactive or inconclusive. Potency is read from the fitted curve at half-maximal effect.

SMILES	TGFb inhibitor	HT1080-NT tox	HT1080 IDH1KD tx	TDP1 cell CPT	DT40 TDP1 no CPT	HepG2 viability
OC(c1ccccc1)(c1ccccc1)c1nccc2ccccc12	3.2%	3.1%	14.1%	-27.7%	u	4.9%
CC1CCN(C(=O)CSc2c3c(nc4cc(Cl)ccc24)CCCC3)CC1	u	x	x	u	u	11.2µM*
C#CCOC(=O)CN1C(=O)c2cccc3cccc(c23)C1=O	1.4%	-1.2%	-1.0%	-3.9%	0.0%	1.4%
COc1ccc(-n2nc(C(=O)NCCc3ccc(OC)c(OC)c3)c3c4ccccc4n(C)c3c2=O)cc1	u	x	x	16.4µM*	14.6µM*	-25.0%
CN1CCN(c2ccccc2NC(=O)c2ccc(N3CCCC3)c([N+](=O)[O-])c2)CC1	10.0%	13µM*	u	u	u	6.9%
O=C(CSc1nnc(-c2ccc(F)cc2)c2ccccc12)Nc1cccc(Cl)c1	-19.1%	-2.3%	-11.7%	u	u	-16.3%
O=c1[nH]c(/C=C/c2cccc3ccccc23)nc2ccccc12	-22.2%	8.3%	3.3%	u	u	-22.1%
O=S(=O)(O)CCCS(=O)(=O)O	x	x	x	2.7%	-3.8%	x
N#C/C(=C\c1ccc(N2CCOCC2)o1)c1nc2ccccc2[nH]1	259.5%	u	u	u	23.1µM*	-11.2%
COc1cc(/C=C/C(=O)c2cccc([N+](=O)[O-])c2)cc(OC)c1OC	u	u	u	5.8µM*	5.17µM*	-100.5%
Cc1cc(N2CCCCC2)nc2ccc(NC(=O)/C=C/c3ccccc3Cl)cc12	22.2%	x	x	13µM*	10.3µM*	-21.4%
COCCCNc1nc2ccccc2nc1NS(=O)(=O)c1cc(Cl)ccc1Cl	-26.8%	-11.4%	-2.6%	u	u	-25.0%
c1ccc(C[n+]2cccc3c4ccccc4ccc32)cc1	u	u	u	3.66µM*	3.66µM*	-34.6%
Cc1ccc(S(=O)(=O)N(CC(=O)Nc2cccc(N(C)S(C)(=O)=O)c2)c2ccc(Cl)c(Cl)c2)cc1	u	-12.2%	-23.8%	20.6µM*	23.1µM*	-36.0%
COc1ccc(C(O)c2nc(-c3ccccc3OC)cs2)cc1 (configuration not stated)	-18.0%	5.9%	15.4%	u	u	-7.1%
CC(C)C(N)c1csc(NC(=O)Nc2ccccc2C(C)(C)C)n1 (configuration not stated)	u	u	u	18.4µM*	u	-64.5%
COC(=O)c1ccc(Oc2cc(C)nc(SC)n2)cc1	-0.8%	u	5.8µM*	4.11µM*	2.91µM*	-11.5%
Cc1cc(C)cc(Oc2ccccc2C=O)c1	-8.0%	-23.2%	u	5.8µM*	4.61µM*	8.3%
O=C(NCc1ccc(F)cc1)c1ccc(NC(=O)N2CC3CCCN3c3ccccc32)cc1 (configuration not stated)	-26.1%	x	x	16.4µM*	11.6µM*	-7.9%
CC(OC(=O)c1cccc(S(=O)(=O)N2CCCCCC2)c1)C(=O)Nc1ccc(S(N)(=O)=O)cc1 (configuration not stated)	17.6%	-2.0%	1.3%	-2.3%	u	0.1%
COc1cccc(NC(=O)c2cc(-c3ccc(C)o3)nc3ccccc23)c1	-20.0%	-7.4%	-29.0%	u	u	-34.6%
O=C(CCCCCn1c(=S)[nH]c2ccc(N3CCOCC3)cc2c1=O)NC1CCN(Cc2ccccc2)CC1	-0.9%	u	u	16.4µM*	23.1µM*	-15.1%
